About 79,000 compounds went through this panel and 15% of them were active in at least one assay; those are over-represented in the sample as a whole. A number with no mark means an inactive call. The source made the active and inactive calls. Rule as the data show it: active = growth inhibition above about 70%; inactive = the rest. Where a SMILES comes first, the peptide text is derived from it. [ ]: non-standard residue; d: D form. The star is where a group is joined. ξ: configuration not given here. Cbz = O=C(OCc1ccccc1)*; ξM = CSCCC(N)C(=O)O
Tests used:
[1] = NCI Yeast Anticancer Drug Screen. Data for the rad50 strain (AID 155);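 also: 0% = growth of vehicle-only cultures of the same strain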; details: S. cerevisiae rad50 strain growth inhibition; at 50.0 µM; active compounds read high
Procedure, shortened: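 A DNA repair-deficient yeast mutant serves as the test organism; compound-induced growth inhibition is calculated against vehicle-treated cells.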

[2] = NCI Yeast Anticancer Drug Screen. Data for the mec2-1 strain (AID 157); details: S. cerevisiae mec2-1 strain, at 50.0 µM, active compounds read high
Procedure, shortened: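 mec2-1 yeast strain, carrying an alteration in DNA damage repair or cell cycle control, was exposed to compounds; growth inhibition was measured relative to vehicle-treated controls.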

[3] = NCI Yeast Anticancer Drug Screen. Data for the sgs1 mgt1 strain (AID 161);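 also: 0% = growth of cultures given vehicle only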; details: S. cerevisiae sgs1 mgt1 strain, at 50.0 µM, active compounds read high
Procedure, shortened: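 Yeast cells carrying a defined DNA-repair defect were exposed to test compounds. Growth inhibition was measured relative to vehicle-treated controls.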

[4] = NCI Yeast Anticancer Drug Screen. Data for the cln2 rad14 strain (AID 165);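 also: 0% = growth equal to vehicle treated cultures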; details: S. cerevisiae cln2 rad14 strain, at 50.0 µM, active compounds read high
Procedure, shortened: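 Yeast carrying cln2 and rad14 alterations (cell cycle control and DNA damage repair) were exposed to compounds. Growth inhibition was measured against vehicle-treated controls.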

[5] = NCI Yeast Anticancer Drug Screen. Data for the bub3 strain (AID 167); details: S. cerevisiae bub3 mutant strain, at 50.0 µM, active compounds read high
Procedure, shortened: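 Inhibition values come from growth of compound-treated mutant yeast normalised to vehicle-treated controls.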

[6] = NCI Yeast Anticancer Drug Screen. Data for the mlh1 rad18 strain (AID 175); details: S. cerevisiae mlh1 rad18 strain growth inhibition; at 50.0 µM; active compounds read high
Procedure, shortened: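 Growth inhibition of the yeast strain was measured after compound exposure and expressed relative to vehicle-treated controls. The strain carries defined defects in DNA damage repair.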

Structure (SMILES)	growth inhibition [1]	growth inhibition [2]	growth inhibition [3]	growth inhibition [4]	growth inhibition [5]	growth inhibition [6]
CC(=O)c1c2c(cc3c1CC1(C3)Cc3cc4c(c(C(C)=O)c3C1)CCC4)CCC2	-21.5%	-31.4%	-4%	-5.45%	-3.35%	-30.6%
COc1ccc(/C=N/NC(=O)CCCCCCCCC(=O)N/N=C/c2ccc(OC)c(OC)c2)cc1OC	-26.4%	-13.4%	-23.4%	-50.2%	-0.75%	-12.5%
O=C(c1ccccc1)c1ccc(Cl)c(Cl)c1	-5.3%	-23.3%	2.05%	-55.5%	6.65%	-8.05%
C/C(=N/N(C)C)c1ccc(C)cc1	20.3%	-5.75%	3.25%	-26.9%	0.6%	12.5%
CC(=O)NC(Cc1ccccc1)C(=O)Nc1ccc(C)cc1 (stereo not drawn)	14.3%	0.55%	15.8%	16.6%	11.4%	14.2%
COc1ccc(C2(C#N)CCCC2)cc1	5.8%	12.4%	0.95%	-30.6%	0.7%	8.7%
CCOC(=O)C1/C(=C\O)C(=O)c2cc(OC)c(OC)cc2C1c1ccc(OC)c(OC)c1 (stereo not drawn)	-0.5%	0.9%	20.6%	8.35%	-5.95%	21.9%
COc1ccc(OC)c2c1ccc1c(C)c3ccccc3c(C)c12	12.2%	-1.1%	14.2%	6.8%	34.1%	26.2%
C/C=C/COc1cc2c(cc1C(C)c1ccc(OC)cc1)OCO2 (stereo not drawn)	-9.3%	-0.95%	-6.15%	24.4%	-3.85%	-1.2%
CN(C)c1ccc(N=O)c(O)c1	-3.35%	-6.45%	-63%	13.6%	-15.8%	3%
CC(Nc1ncccn1)Nc1ncccn1	-6.4%	1.8%	7.75%	-29.9%	-1.95%	-1.75%
CCN(CC)c1cc(-c2ccccc2)oc(=O)c1Cl	25.8%	-10.3%	13.6%	9.4%	16.5%	20.6%
CSCCC(NC(=O)CNC(=O)CNC(=O)OCc1ccccc1)C(=O)O (stereo not drawn) (Cbz-Gly-Gly-[ξM]-OH)	96.5% (active)	98.7% (active)	92.5% (active)	98.4% (active)	99% (active)	96.7% (active)
c1ccc(C[P+]2(c3ccccc3)c3ccccc3-c3ccccc32)cc1	-25.9%	-8%	-11.2%	4.15%	-6.6%	-38.2%
Nc1cccc(C(CC(=O)O)CC(=O)O)c1	14.8%	10.9%	13%	16.7%	-1.5%	15.8%
CC(=O)Nc1ccc(N=C2c3ccccc3-c3ccc([N+](=O)[O-])cc32)cc1	-6.1%	-10.8%	11.2%	-11.7%	-5.7%	-13.6%
O=C(c1cccc(C(=O)N2CCCC2)n1)N1CCCC1	-11.4%	-13.2%	-1.7%	-25.6%	-15.5%	-18.8%
COc1cccc(N2C(=O)C3c4[nH]c5ccccc5c4C4CCCC4C3C2=O)c1 (stereo not drawn)	-36.5%	-47.4%	-20.8%	-8.15%	-50%	-22.4%
NC(N)=Nc1ccc(Sc2ccc(N=C(N)N)cc2)cc1	-15.8%	-35.5%	-16.6%	-19.6%	-4.65%	-26.5%
O=C(c1cccc(C(F)(F)F)c1)c1ccccc1Cc1ccccc1	3.85%	13.9%	12.2%	-28.1%	14.2%	42%
CCOC(=O)CCC(C)=O	22.8%	11.2%	14.9%	20.5%	14.7%	11%
C=CCOC(=O)Nc1cccc(O)c1	16.9%	-5.95%	3.2%	-57.6%	-29.6%	1.4%

Structure (SMILES)	growth inhibition [1]	growth inhibition [2]	growth inhibition [3]	growth inhibition [4]	growth inhibition [5]	growth inhibition [6]
O=C(O)c1nc2nc(Cl)c(Cl)nc2[nH]1	-22.7%	-30.4%	-19.7%	21.9%	-37.8%	9.4%
CC(=O)OC/C=C/CN(C)C	9.3%	4.6%	-7.25%	7.8%	-6.2%	16.5%
C[N+](C)(CC(=O)Nc1cc(C(F)(F)F)cc(C(F)(F)F)c1)CC(=O)Nc1ccc(Cl)c(C(F)(F)F)c1	99.5% (active)	99.8% (active)	99.8% (active)	99.3% (active)	99.4% (active)	99.5% (active)
CCC(O)(c1ccccc1)C(O)c1ccccc1 (stereo not drawn)	-2.35%	8.9%	-4.4%	3.8%	4.95%	-15.8%
CCN(CC)CCOC(C)=O	8.25%	-15.7%	-19.4%	0.7%	-11.1%	-26.3%
Clc1ccc2c(c1)nnn1nccc21	16.4%	17.6%	-9.8%	10.9%	13.8%	14.8%
CCN(CC)C(=O)C1CCCCN1 (stereo not drawn)	1.65%	2.6%	3.1%	-43.2%	-11%	6.65%
CC(=O)C1OC1c1ccccn1 (stereo not drawn)	-5.15%	3.7%	-9.5%	55.8%	3.4%	3.35%
COc1ccccc1C(c1ccccc1OC)c1ccccc1C(=O)O	14.5%	-3.35%	5.75%	15%	6.05%	26.9%
CCOC(=O)Cc1nnc2n(-c3ccccc3)c(=O)c3ccccc3n12	-23.6%	-15.3%	-21.7%	11.8%	-21.9%	-74.2%
Cc1ccc(NC(=O)C(C)S)cc1 (stereo not drawn)	24.6%	11.6%	29.1%	38.6%	25.7%	32.4%
C=CC[N+](CCO)(CCO)CCCCCCCCCCCCCCCCCC	98.4% (active)	99% (active)	99.2% (active)	96.1% (active)	98.5% (active)	97.8% (active)
N#CCCN1CCCSC1=S	6.15%	17.1%	4.2%	4.05%	-3.1%	1.7%
CC(=O)OCC(OC(C)=O)C(OC(C)=O)C(OC(C)=O)C(S)S (stereo not drawn)	5.2%	50.1%	30.1%	-4.2%	29.9%	28.9%
Cc1cc2ccccc2c[n+]1C1CCc2ccccc2C1=O (stereo not drawn)	7.1%	5.6%	30.6%	24%	3.4%	20.2%
CCCC(O)C(C)(C)C (stereo not drawn)	-35.7%	-67.5%	-51.6%	-11.2%	-43.5%	-42%
c1ccc2c3c(ccc2c1)CCCC3	7.5%	-2.15%	2.9%	-8%	15.9%	0.7%
CN1CCC(CO)CC1	-12.8%	-2.7%	-2.65%	9.05%	11.8%	-8.4%
OCC(O)C(O)C(O)C(O)C(O)C(O)CO (stereo not drawn)	1.8%	3.65%	7.35%	5.75%	-1.2%	3.35%
CCOC(=O)C1CCCC1S(=O)(=O)c1ccc(C)cc1 (stereo not drawn)	-20%	-15.3%	-27.4%	21.9%	1.75%	-3.5%
c1ccc(C2Nc3ccccc3NC2c2ccccc2)cc1 (stereo not drawn)	29.5%	5.75%	24.4%	20.9%	60.6%	56.8%

— PubChem BioAssay (NCI)
